Common to all, as to conditions: concentration: 1 μM, replicates: in singlicate; n = 1
Experiment [1] has as its system T1, MST1.
T1 construct: gene STK4

For experiment [2], the system named is T2, MST2.
T2 construct: gene STK3

Experiment [3] deals with T3, MST3.
T3 construct: gene STK24

For experiment [4], the system named is MST4.
Experiment [5] relates to MTOR.
The test system of experiment [6] is MUSK.
The subject of experiment [7] is MYLK2.
The test system of experiment [8] is MYLK4.
Experiment [9] has as its system MYLK.
For experiment [10], the system named is MYO3A.
Experiment [11] relates to MYO3B.
The test system of experiment [12] is T4, NDR1.
T4 construct: gene STK38

Experiment [13] concerns NDR2.
The test system of experiment [14] is NEK10.
For experiment [15], the system named is NEK11.
Experiment [16] deals with NEK1.
For experiment [17], the system named is NEK2.
The subject of experiment [18] is NEK3.
Experiment [19] relates to NEK4.
For experiment [20], the system named is NEK5.

Data on nine molecules can be found in paper PMC5540273 (PLoS ONE, 2017).

Molecules are shown by their SMILES.
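Note: KINOMEscan kinase panel screen.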

Turning to `Cc1c2ccc(N(C)c3ccnc(Nc4cccc(S(N)(=O)=O)c4)n3)cc2nn1Cc1ccccc1.Cl.Cl` [GW787226], the “%Inh” value is given as 32% in [1]; 13% in [2]; 0% in experiment [3]; 0% in [4]; 0% in experiment [5]; 33% in experiment [6]. Moreover, the “%Inh” value was found to be 0% in [7]; 0% in experiment [8]; 0% in [9]; 0% in experiment [10]; 41% in experiment [11]; 51% in experiment [12]. The “%Inh” value in experiment [13] is 1%; in [14], 0%; in [15] it was 0%; in [16] it was 32%; in [17], 0%; in [18], 22%. The “%Inh” value in [19] is recorded as 6%; in experiment [20], 0%.
In the case of `CN(C1=C(c2ccccc2)C(=O)NC1=O)c1ccccc1` [SB-334860], the “%Inh” value came to 0% in [1]; 6% in [2]; 7% in experiment [3]; 0% in [4]; 28% in experiment [5]; 0% in experiment [6]. Moreover, the “%Inh” value in experiment [7] was 11%; in experiment [8], 19%; in [9] it was 11%; in [10], 33%; in experiment [11], 0%; in experiment [12] it was 26%. For the same molecule, the “%Inh” value is recorded as 24% in experiment [13]; 15% in experiment [14]; 0% in [15]; 8% in experiment [16]; 0% in experiment [17]; 9% in experiment [18]. Also, the figures for the “%Inh” value in experiment [19] and in experiment [20] were 0% and 23%, respectively.
On to `Cc1cn2c(=O)cc(N3CCOCC3)nc2n1Cc1cccc(Cl)c1Cl` [GSK2334006], for which the “%Inh” value in experiment [1] is reported as 14%; in [2], 0%; in experiment [3] it was 0%; in experiment [4] it was 0%; in experiment [5], 37%; in experiment [6], 27%. Moreover, the “%Inh” value in experiment [7] worked out at 32%; in experiment [8], 9%; in [9], 8%; in experiment [10], 0%; in experiment [11], 0%; in experiment [12] it was 10%. Also, the “%Inh” value in experiment [13] was found to be 0%; in experiment [14], 10%; in experiment [15] it was 0%; in experiment [16], 0%; in [17], 14%; in experiment [18] it was 0%. The “%Inh” value in [19] was found to be 4%; in experiment [20], 14%.
For `COc1ccc(Nc2ncc(C#N)c(Nc3ccccc3C(N)=O)n2)cc1N1CCN(C)CC1.Cl` [GSK1558669], the “%Inh” value in experiment [1] is recorded as 98.3%; in [2], 51%; in [3], 95.5%; in [4] it was 99.4%; in [5], 0%; in experiment [6], 80%. For the same molecule, the “%Inh” value in experiment [7] came out at 98.2%; in experiment [8], 98.2%; in [9], 99.4%; in [10] it was 76%; in [11], 0%; in [12] it was 98.8%. Further, the “%Inh” value in [13] turned out to be 75%; in [14] it was 94.1%; in experiment [15] it was 97.5%; in [16] it was 91.6%; in experiment [17], 99.6%; in experiment [18] it was 93.5%. Further, the figures for the “%Inh” value in [19] and in experiment [20] were 94.7% and 100%, respectively.
Turning to `CC(C)(C)n1cnc2c(N)ncnc21` [SKF-97359], the “%Inh” value in [1] is recorded as 9%; in experiment [2], 0%; in experiment [3], 44%; in experiment [4] it was 0%; in experiment [5] it was 6%; in experiment [6] it was 0%. Moreover, the “%Inh” value in experiment [7] is listed as 0%; in [8], 0%; in [9], 27%; in experiment [10], 0%; in experiment [11], 5%; in [12], 0%. For the same molecule, the “%Inh” value came out at 0% in [13]; 12% in experiment [14]; 14% in experiment [15]; 0% in experiment [16]; 0% in experiment [17]; 42% in [18]. Further, the “%Inh” value in experiment [19] and in [20] was 0% throughout.
With `CCc1ccnc(/C=C/c2n[nH]c3cc(Sc4ccccc4C(=O)NC)ccc23)c1`, the “%Inh” value stood at 6% in [1]; 36% in [2]; 19% in experiment [3]; 4% in [4]; 12% in [5]; 0% in [6]. In addition, the “%Inh” value in experiment [7] was determined as 0%; in [8] it was 0%; in experiment [9], 0%; in experiment [10], 0%; in experiment [11], 0%; in experiment [12], 7%. For the same molecule, the “%Inh” value was determined as 0% in experiment [13]; 4% in experiment [14]; 0% in experiment [15]; 0% in [16]; 0% in [17]; 1% in experiment [18]. Also, the “%Inh” value in [19] and in experiment [20] was 0% throughout.
Turning to `COc1ccc(S(=O)(=O)NC2CCN(c3cc(C)nc(Nc4cccc(C#N)c4)n3)CC2)cc1.O=C(O)C(F)(F)F` [GSK1653539], the “%Inh” value in [1] was determined as 0%; in experiment [2] it was 0%; in experiment [3], 13%; in [4], 0%; in [5] it was 28%; in experiment [6], 0%. Further, the “%Inh” value worked out at 0% in [7]; 0% in [8]; 3% in experiment [9]; 17% in experiment [10]; 0% in experiment [11]; 35% in experiment [12]. For the same molecule, the “%Inh” value in experiment [13] came to 0%; in [14], 23%; in experiment [15], 0%; in [16], 0%; in [17], 3%; in [18] it was 0%. Moreover, the “%Inh” value in experiment [19] is 0%; in experiment [20] it was 2%.
As for `COc1ccc(COc2cc(-n3cnc4ccccc43)sc2C(N)=O)cc1` [GSK1024304], the “%Inh” value stood at 0% in [1]; 0% in experiment [2]; 0% in experiment [3]; 0% in experiment [4]; 0% in experiment [5]; 14% in [6]. The “%Inh” value in experiment [7] is listed as 0%; in experiment [8] it was 0%; in experiment [9], 0%; in experiment [10], 0%; in experiment [11], 0%; in experiment [12] it was 6%. In addition, the “%Inh” value in experiment [13] is 0%; in experiment [14], 19%; in [15], 0%; in experiment [16], 0%; in experiment [17] it was 0%; in experiment [18], 0%. The “%Inh” value in [19] was found to be 0%; in experiment [20], 7%.
Turning to `O=c1cc(N2CCOCC2)nc2n(Cc3cccc4ccccc34)ccn12` [GSK2333389], the “%Inh” value in experiment [1] is 0%; in [2], 9%; in experiment [3], 0%; in [4], 0%; in [5], 0%; in [6] it was 0%. In addition, the “%Inh” value in [7], in experiment [8], in experiment [9], in experiment [10], in experiment [11] and in experiment [12] was 0% throughout. Besides, the “%Inh” value in experiment [13] was determined as 0%; in [14], 0%; in experiment [15], 0%; in [16], 0%; in experiment [17], 6%; in experiment [18] it was 0%. The figures for the “%Inh” value in experiment [19] and in experiment [20] were 6% and 0%, respectively.
